Among the data in PubChem BioAssay (Tox21) are activity change, negative = cytotoxicity and Potency values, retold here.

Molecules are shown by their SMILES. Results filed as inconclusive are left out. Entries that show only a call come without a potency. The source made the active and inactive calls. Calls follow the shape of the dose curve; as a rule, active = well fitted cell-killing curve with a large enough effect in the repeat runs; inconclusive = weak or mixed curves, or effect the other way; inactive = flat fitted curve, though single readings scatter.
Potency is read from the fitted curve at half-maximal effect.

The assay is described as follows: qHTS RealTime-Glo MT Cell Viability Assay in HEK293 cells - 8 hour (AID 1224887). Also: nearly all actives have a fitted effect of over 50% in size. As to activity change, negative = cytotoxicity: top concentration of the series differs between compounds. Particulars: RealTime-Glo luminescence; series mostly up to 76.8 µM. From the text: U.S. Tox21 Program National Center for Advancing Translational Sciences [NCATS] NIH Chemical Genomics Center [NCGC] U.S. Environmental Protection Agency [EPA] National Institutes of Environmental Health Sciences [NIEHS] National Toxicology Program [NTP] U.S. Food and Drug Administration [FDA] Tox21 Assay Overview: Measure of cell viability is critical in the cell-base assay. Analysis of cell viability is necessary for the characterization of cell responses to cytotoxic drugs and environmental stress. A RealTime-Glo MT Cell Viability Assay to monitor cell viability in real time of continues cell culture during 40 hours of compound treatment was used to screen Tox21 10K library compounds in Hek293 cells. The RealTime-Glo MT Cell Viability Assay is a nonlytic, homogeneous, bioluminescent method to measure cell viability in real time using a simple, plate-based method. The assay involves adding NanoLuc luciferase and a cell-permeant prosubstrate to cells in culture. Viable cells reduce the proprietary prosubstrate to generate a substrate for NanoLuc luciferase. This substrate diffuses from cells into the surrounding culture medium, where it is rapidly used by the NanoLuc Enzyme to produce a luminescent signal. The signal correlates with the number of viable cells, making the assay well suited for cytotoxicity studies.
Tox21 Assay Protocol Summary: The mixture of Hek293 cell suspension and reagents were dispensed at 600cells/6 ul/well in 1536-well tissue culture treated black solid bottom plates using a Multidrop dispenser. After the assay plates were incubated at a 37 C/5% CO2 incubator for 5 hours, 23 nL of compounds dissolved in DMSO, positive and negative controls was transferred to the assay plate by a pintool work station. The plates were incubated at 37 C for 40 hours. The luminescence intensity were measured at 0h, 8h, 16h, 24h, 32h and 40h time points using ViewLux plate reader during compound treatment.
As to `CO[C@@H]1[C@H](OC(=O)NC(=O)CCl)CC[C@]2(CO2)[C@H]1[C@@]1(C)O[C@@H]1CC=C(C)C`, the activity change, negative = cytotoxicity was 6.68% [at 15.8 µM] (inactive).

`CCOC(=O)[C@]1(c2ccccc2)Oc2ccccc2[C@@H]1N`: the Potency result was “inactive”. Same read-out and setting: the result for `O=S(=O)(Cl)c1ccccc1` reads “inactive”; that for `CC[C@H]1C[C@H]2[C@@H]3CCC4=CC(=O)CC[C@@H]4[C@H]3CC[C@]2(C)[C@H]1O`, “inactive”. Same read-out and setting: the result for `COP(=O)(OC)O/C(=C/Cl)c1cc(Cl)c(Cl)cc1Cl` reads “inactive”; that for `Cc1ccc(N)cc1C`, “inactive”. The same measure, in the same setting: the result for `O=C(O)C(F)(F)C(F)(F)C(F)(F)C(F)(F)C(F)(F)C(F)(F)C(F)(F)C(F)(F)C(F)(F)F` reads “inactive”; that for `CCCCN=C=O`, “inactive”; that for `C=CC(=O)OCC(C)C`, “inactive”. Consider `COc1cc(Cl)c(OC)cc1Cl`, for which the Potency result is “inactive”. `CC1Sc2c(C(=O)O)c(=O)c3cc(F)c(N4CCNCC4)cc3n21` (stereo not given): the Potency result was “inactive”. Same read-out and setting: the result for `NNC(=O)c1cccnc1` reads “inactive”. On the same count and under the same terms, the result for `CC(C)N(CCC(C(N)=O)(c1ccccc1)c1ccccn1)C(C)C` (stereo not given) reads “inactive”; that for `O=C=Nc1ccc(Cl)cc1`, “inactive”; that for `CCC(Cl)CCl` (stereo not given), “inactive”. `N#CCC#N`: the Potency result was “inactive”. On the same count and under the same terms, for `IC(I)=C(I)I` the value was 17.4 µM (active). Same read-out and setting: for `COP(=S)(OC)Oc1cc(Cl)c(I)cc1Cl` the value was “inactive”. Take `CC(=O)[C@H]1CC[C@H]2[C@@H]3CC[C@H]4C[C@](C)(O)CC[C@]4(C)[C@H]3CC[C@]12C`: the Potency entry is “inactive”. The same measure, in the same setting: for `CCCCCCCCCCOC(=O)c1ccccc1C(=O)OCCCCCCCCCC` the value was “inactive”; for `c1ccc(CN2CCNCC2)cc1`, “inactive”; for `CC(=O)CCC(C)=O`, “inactive”. Same read-out and setting: the result for `NS(=O)(=O)C(F)(F)C(F)(F)C(F)(F)C(F)(F)C(F)(F)C(F)(F)C(F)(F)C(F)(F)F` reads “inactive”; that for `CCC(C)(NC(=O)c1cc(Cl)c(C)c(Cl)c1)C(=O)CCl` (stereo not given), 27.7 µM (active). As to `C=CCOC(C)=O`, the Potency entry was “inactive”. Still for that read-out and setting: the result for `Cn1sc(Cl)cc1=O` reads “inactive”; that for `CC(=O)C(C)(C)C`, “inactive”; that for `C#CCOC(C(=O)OCCN(C)C)(c1ccccc1)c1ccccc1`, “inactive”. The same measure, in the same setting: for `Brc1ccccc1` the value was “inactive”; for `c1ccc(C2CC2)c(OCC2=NCCN2)c1`, “inactive”. On the same count and under the same terms, for `CNC(C)Cc1ccccc1OC` (stereo not given) the value was “inactive”; for `Cc1c(F)c(F)c(COC(=O)C2C(/C=C(\Cl)C(F)(F)F)C2(C)C)c(F)c1F` (stereo not given), “inactive”; for `BrCCCCBr`, “inactive”.

`CC(C)(CCl)C(=O)Cl`: the Potency result is “inactive”. Consider `O=C(CBr)OCc1ccccc1`, for which the Potency entry was “inactive”. On the same count and under the same terms, the result for `OCCCBr` reads “inactive”; that for `Nc1nc(=S)[nH][nH]1`, “inactive”. The same measure, in the same setting: the result for `O=[N+]([O-])c1ccccc1CCl` reads “inactive”; that for `O=[N+]([O-])C(Br)(CO)CO`, “inactive”. The same measure, in the same setting: the result for `II` reads “inactive”.
